# From article PMC7862700, “An all-to-all approach to the identification of sequence-specific readers for epigenetic DNA modifications on cytosine”
# Tests used:
# Experiment in all cases: DAPPL (digital affinity profiling via proximity ligation, sequencing); 10 mM Tris-HCl pH 7.5, 50 mM NaCl, 1 mM DTT, 4% glycerol, room temperature, 30 min; GST-TFs on glutathione beads, 16-mer random dsDNA library, 0.1% formaldehyde crosslink after washing; high values mean tight binding
# FEV = biological target: T1, FEV (Homo sapiens, UniProt Q99581 1-238); conditions: protein: recombinant; tags: N-terminal GST; dsDNA, one strand shown
# T1 sequence: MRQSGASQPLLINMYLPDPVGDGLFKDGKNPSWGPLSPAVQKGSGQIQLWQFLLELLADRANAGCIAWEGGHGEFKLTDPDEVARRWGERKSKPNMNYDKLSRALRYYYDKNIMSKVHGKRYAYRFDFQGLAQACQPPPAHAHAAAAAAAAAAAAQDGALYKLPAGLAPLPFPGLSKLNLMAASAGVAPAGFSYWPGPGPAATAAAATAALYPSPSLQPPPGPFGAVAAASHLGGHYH
# Outline: (§1)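 In yeast, human transcription factors were expressed with a GST fusion, then pulled down on glutathione beads and given DNA barcodes. Pooled with a tag-only sample, they were exposed to 200 nmole of a 16-mer random double-stranded DNA library (Tris/NaCl/DTT/glycerol buffer, room temperature, 30 min), washed, crosslinked with 0.1% formaldehyde, proximity-ligated using BsaI/T4 ligase for 1 h at 37 °C, PCR-amplified and read on an Illumina NextSeq500. Each hexamer's frequency of reads for a factor, divided by the matching frequency for the tag-only sample, gives the binding signal.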
# ETV5 = ETV5 (Homo sapiens, UniProt P41161 1-510); conditions: protein: recombinant; tags: N-terminal GST; dsDNA, one strand shown
# Chain of ETV5 (P41161 whole entry): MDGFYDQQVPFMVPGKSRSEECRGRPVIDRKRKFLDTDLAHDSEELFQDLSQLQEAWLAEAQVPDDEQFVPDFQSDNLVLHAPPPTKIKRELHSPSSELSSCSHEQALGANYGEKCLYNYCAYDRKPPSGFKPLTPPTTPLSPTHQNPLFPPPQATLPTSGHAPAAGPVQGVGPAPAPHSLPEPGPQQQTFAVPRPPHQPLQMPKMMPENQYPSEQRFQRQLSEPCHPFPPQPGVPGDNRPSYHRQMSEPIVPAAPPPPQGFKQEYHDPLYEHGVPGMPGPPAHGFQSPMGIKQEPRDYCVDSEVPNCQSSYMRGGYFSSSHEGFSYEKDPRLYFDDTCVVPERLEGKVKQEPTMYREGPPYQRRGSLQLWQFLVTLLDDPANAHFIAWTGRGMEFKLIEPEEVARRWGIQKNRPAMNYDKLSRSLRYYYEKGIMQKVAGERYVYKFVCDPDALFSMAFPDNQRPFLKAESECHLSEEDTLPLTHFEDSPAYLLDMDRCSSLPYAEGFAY
# Outline: as §1
# HSF1 = HSF1 (Homo sapiens, UniProt Q00613 1-529); conditions: protein: recombinant; tags: N-terminal GST; chain copies: 3; dsDNA, one strand shown
# Chain of HSF1 (Q00613 whole entry): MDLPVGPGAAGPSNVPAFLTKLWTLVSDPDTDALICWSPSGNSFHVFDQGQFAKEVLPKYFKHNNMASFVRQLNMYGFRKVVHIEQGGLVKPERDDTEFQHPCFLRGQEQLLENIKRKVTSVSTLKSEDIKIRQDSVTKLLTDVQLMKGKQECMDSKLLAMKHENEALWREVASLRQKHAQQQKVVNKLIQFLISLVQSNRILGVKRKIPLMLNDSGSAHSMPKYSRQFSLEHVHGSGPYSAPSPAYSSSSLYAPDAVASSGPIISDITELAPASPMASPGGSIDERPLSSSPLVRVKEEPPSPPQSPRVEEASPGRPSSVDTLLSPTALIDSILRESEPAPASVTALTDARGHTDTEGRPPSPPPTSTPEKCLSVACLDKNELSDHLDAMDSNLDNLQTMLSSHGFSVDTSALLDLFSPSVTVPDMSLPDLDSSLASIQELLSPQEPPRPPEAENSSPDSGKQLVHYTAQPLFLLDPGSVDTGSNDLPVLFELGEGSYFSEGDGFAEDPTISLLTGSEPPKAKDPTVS
# Outline: as §1
# SPIC = biological target: T2, SPIC (Homo sapiens, UniProt Q8N5J4 1-248); conditions: protein: recombinant; tags: N-terminal GST; dsDNA, one strand shown
# T2 sequence: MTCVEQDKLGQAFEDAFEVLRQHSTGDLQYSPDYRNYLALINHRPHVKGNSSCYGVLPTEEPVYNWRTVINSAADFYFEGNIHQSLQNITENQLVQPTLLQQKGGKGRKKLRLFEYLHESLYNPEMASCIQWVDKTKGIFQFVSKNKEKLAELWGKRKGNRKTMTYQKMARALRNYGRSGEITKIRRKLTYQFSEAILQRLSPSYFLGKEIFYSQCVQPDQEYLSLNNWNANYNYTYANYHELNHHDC
# Outline: as §1
# ELF4 = ELF4 (Homo sapiens, UniProt Q99607 1-663); conditions: protein: recombinant; tags: N-terminal GST; dsDNA, one strand shown
# Chain of ELF4 (Q99607 whole entry): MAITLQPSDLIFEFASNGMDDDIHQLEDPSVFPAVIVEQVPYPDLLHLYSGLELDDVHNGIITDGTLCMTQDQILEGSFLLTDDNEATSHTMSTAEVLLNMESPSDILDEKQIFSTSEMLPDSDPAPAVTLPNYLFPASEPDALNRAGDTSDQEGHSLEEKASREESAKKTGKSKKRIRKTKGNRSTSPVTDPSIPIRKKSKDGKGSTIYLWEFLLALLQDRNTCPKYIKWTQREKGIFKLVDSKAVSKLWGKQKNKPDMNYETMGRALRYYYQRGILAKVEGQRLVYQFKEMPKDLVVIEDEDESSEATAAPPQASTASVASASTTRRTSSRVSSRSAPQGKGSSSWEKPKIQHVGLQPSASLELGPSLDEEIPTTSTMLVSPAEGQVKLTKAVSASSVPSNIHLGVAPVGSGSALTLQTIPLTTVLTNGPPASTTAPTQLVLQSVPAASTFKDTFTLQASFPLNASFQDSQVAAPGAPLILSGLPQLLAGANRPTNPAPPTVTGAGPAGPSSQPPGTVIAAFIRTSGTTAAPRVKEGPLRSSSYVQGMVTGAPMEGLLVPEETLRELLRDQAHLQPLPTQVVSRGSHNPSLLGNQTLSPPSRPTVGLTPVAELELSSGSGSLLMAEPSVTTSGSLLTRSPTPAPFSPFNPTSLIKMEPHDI
# Outline: as §1
# ELK4 = biological target: T3, ELK4 (Homo sapiens, UniProt P28324-2 1-405); conditions: protein: recombinant; tags: N-terminal GST; dsDNA, one strand shown
# T3 sequence: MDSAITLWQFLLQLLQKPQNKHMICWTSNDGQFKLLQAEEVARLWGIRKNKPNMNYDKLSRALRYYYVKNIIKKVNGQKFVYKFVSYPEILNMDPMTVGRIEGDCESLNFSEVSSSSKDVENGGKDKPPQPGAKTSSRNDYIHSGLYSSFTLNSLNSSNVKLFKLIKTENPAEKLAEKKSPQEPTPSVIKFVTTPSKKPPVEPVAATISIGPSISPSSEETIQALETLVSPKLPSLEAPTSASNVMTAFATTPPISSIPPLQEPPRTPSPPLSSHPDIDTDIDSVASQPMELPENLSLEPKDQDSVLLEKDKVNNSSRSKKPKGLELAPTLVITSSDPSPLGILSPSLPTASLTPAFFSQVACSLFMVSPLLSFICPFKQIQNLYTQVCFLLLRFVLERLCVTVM
# Outline: as §1
# ETV2 = biological target: T4, ETV2 (Homo sapiens, UniProt O00321 1-342); conditions: protein: recombinant; tags: N-terminal GST; dsDNA, one strand shown
# T4 sequence: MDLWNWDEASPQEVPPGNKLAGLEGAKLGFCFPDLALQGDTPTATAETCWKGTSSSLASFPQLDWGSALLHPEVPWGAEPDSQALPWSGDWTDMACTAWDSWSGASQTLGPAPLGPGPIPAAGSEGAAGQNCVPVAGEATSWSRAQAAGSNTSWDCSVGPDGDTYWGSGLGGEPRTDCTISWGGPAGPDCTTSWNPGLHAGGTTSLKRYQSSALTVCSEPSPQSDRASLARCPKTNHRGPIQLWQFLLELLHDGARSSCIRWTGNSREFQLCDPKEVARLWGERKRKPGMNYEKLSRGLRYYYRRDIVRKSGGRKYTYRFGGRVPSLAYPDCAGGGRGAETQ
# Outline: as §1
# ELF3 = biological target: T5, ELF3 (Homo sapiens, UniProt P78545 1-371); conditions: protein: recombinant; tags: N-terminal GST; dsDNA, one strand shown
# T5 sequence: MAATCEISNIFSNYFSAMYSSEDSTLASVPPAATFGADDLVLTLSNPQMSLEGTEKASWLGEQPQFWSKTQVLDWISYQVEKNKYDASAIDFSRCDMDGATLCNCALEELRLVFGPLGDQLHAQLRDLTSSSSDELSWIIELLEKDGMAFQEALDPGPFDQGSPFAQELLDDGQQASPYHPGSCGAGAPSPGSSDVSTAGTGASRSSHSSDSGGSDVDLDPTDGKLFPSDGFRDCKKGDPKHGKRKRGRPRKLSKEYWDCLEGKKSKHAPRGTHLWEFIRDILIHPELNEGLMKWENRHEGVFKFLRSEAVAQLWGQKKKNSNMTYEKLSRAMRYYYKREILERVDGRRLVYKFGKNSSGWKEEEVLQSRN
# Outline: as §1
# CRX = CRX (Homo sapiens, UniProt O43186 1-299); conditions: protein: recombinant; tags: N-terminal GST; dsDNA, one strand shown
# Chain of CRX (O43186 whole entry): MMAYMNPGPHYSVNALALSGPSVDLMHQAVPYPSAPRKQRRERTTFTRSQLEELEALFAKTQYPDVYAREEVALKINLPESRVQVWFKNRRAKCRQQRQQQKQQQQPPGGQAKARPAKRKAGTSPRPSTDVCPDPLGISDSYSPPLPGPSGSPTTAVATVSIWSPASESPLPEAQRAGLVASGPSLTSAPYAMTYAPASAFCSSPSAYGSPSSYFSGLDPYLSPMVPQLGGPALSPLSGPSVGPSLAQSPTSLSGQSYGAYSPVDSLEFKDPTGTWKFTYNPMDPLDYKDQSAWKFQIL
# Outline: as §1
# ETV1 = ETV1 (Homo sapiens, UniProt P50549 1-477); conditions: protein: recombinant; tags: N-terminal GST; dsDNA, one strand shown
# Chain of ETV1 (P50549 whole entry): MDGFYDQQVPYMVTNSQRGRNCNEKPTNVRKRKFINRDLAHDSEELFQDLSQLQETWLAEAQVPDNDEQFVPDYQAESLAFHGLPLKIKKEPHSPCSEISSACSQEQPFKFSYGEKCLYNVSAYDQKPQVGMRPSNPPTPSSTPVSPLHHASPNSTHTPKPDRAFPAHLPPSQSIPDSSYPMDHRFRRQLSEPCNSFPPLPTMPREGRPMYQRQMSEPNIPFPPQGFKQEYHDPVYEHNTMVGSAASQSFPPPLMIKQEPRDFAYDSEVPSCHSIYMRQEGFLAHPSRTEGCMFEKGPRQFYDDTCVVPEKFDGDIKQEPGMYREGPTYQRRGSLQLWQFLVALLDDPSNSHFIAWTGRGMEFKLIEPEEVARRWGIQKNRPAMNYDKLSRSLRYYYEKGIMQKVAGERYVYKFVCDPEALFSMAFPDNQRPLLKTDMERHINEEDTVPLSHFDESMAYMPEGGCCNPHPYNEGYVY
# Outline: as §1
# ERF = biological target: T6, ERF (Homo sapiens, UniProt P50548 1-548); conditions: protein: recombinant; tags: N-terminal GST; dsDNA, one strand shown
# T6 sequence: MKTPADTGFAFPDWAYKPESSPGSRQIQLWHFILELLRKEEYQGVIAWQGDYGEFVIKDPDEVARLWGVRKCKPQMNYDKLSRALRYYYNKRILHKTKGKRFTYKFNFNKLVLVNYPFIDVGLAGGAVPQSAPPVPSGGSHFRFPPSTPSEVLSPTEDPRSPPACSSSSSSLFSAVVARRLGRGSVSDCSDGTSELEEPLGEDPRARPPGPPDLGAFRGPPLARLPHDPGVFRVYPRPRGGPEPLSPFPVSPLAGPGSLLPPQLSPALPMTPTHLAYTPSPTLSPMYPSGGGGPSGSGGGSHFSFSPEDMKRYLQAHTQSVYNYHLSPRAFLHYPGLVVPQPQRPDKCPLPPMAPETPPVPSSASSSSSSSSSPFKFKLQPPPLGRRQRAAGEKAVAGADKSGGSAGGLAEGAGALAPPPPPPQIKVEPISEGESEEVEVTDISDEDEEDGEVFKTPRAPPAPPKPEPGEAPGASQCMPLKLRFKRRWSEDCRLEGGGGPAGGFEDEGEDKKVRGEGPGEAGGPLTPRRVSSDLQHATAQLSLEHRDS
# Outline: as §1
# ETV3L = biological target: T7, ETV3L (Homo sapiens, UniProt Q6ZN32 1-361); conditions: protein: recombinant; tags: N-terminal GST; dsDNA, one strand shown
# T7 sequence: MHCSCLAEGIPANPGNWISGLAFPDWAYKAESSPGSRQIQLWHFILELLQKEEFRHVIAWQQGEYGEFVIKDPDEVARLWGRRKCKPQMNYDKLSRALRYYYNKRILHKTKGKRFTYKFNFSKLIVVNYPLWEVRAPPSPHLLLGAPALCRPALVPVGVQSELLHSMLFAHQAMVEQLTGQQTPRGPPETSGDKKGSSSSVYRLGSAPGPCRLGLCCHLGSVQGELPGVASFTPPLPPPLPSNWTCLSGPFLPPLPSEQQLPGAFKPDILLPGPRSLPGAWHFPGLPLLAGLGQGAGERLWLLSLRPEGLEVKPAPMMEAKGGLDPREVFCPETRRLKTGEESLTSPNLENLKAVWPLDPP
# Outline: as §1
# ETS2 = biological target: T8, ETS2 (Homo sapiens, UniProt P15036 1-469); conditions: protein: recombinant; tags: N-terminal GST; dsDNA, one strand shown
# T8 sequence: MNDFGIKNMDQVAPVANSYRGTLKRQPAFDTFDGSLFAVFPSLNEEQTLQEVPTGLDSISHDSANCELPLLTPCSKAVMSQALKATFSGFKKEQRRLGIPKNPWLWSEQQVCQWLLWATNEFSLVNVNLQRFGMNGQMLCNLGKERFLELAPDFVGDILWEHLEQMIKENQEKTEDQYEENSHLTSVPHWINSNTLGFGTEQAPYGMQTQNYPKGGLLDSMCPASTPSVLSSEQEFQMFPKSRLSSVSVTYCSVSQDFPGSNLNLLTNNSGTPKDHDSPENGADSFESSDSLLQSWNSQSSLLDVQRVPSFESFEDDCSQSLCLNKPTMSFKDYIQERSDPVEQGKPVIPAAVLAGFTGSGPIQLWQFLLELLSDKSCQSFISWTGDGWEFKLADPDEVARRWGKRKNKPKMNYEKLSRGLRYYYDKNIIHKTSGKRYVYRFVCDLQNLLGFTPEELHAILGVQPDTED
# Outline: as §1
# SPDEF = biological target: T9, SPDEF (Homo sapiens, UniProt O95238 1-335); conditions: protein: recombinant; tags: N-terminal GST; dsDNA, one strand shown
# T9 sequence: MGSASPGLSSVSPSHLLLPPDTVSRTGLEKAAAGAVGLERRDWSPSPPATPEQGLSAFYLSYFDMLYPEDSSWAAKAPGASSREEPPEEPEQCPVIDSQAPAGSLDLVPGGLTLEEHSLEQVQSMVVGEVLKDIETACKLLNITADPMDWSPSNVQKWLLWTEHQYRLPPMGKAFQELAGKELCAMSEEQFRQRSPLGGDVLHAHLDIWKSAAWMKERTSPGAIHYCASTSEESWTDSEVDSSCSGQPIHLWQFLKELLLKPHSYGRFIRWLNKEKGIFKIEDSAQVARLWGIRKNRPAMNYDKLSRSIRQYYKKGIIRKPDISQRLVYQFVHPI
# Outline: as §1
# ETV7 = biological target: T10, ETV7 (Homo sapiens, UniProt Q9Y603 1-341); conditions: protein: recombinant; tags: N-terminal GST; dsDNA, one strand shown
# T10 sequence: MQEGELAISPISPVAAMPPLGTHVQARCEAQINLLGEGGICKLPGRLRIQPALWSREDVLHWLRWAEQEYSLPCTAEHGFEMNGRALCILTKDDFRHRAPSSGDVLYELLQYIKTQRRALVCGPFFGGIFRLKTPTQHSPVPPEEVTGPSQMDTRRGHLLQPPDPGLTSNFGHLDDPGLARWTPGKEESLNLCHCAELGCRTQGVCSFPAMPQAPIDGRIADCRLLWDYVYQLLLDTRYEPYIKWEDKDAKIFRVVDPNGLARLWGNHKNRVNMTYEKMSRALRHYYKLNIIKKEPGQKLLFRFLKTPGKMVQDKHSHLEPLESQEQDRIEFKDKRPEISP
# Outline: as §1
# ELF5 = biological target: T11, ELF5 (Homo sapiens, UniProt Q9UKW6-2 1-255); conditions: protein: recombinant; tags: N-terminal GST; dsDNA, one strand shown
# T11 sequence: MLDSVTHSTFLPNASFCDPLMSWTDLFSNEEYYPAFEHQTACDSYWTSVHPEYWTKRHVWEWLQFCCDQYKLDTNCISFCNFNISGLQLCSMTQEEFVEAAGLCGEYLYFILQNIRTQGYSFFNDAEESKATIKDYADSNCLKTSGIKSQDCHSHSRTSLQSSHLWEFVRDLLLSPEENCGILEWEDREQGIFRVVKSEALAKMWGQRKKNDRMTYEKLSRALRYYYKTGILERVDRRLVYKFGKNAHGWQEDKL
# Outline: as §1
# ETV3 = biological target: T12, ETV3 (Homo sapiens, UniProt P41162-2 1-143); conditions: protein: recombinant; tags: N-terminal GST; dsDNA, one strand shown
# T12 sequence: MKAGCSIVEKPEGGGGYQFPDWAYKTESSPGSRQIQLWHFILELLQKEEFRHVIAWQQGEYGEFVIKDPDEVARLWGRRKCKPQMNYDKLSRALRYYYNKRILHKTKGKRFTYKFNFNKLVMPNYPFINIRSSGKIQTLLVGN
# Outline: as §1
# ETV6 = ETV6 (Homo sapiens, UniProt P41212 1-452); conditions: protein: recombinant; tags: N-terminal GST; dsDNA, one strand shown
# Chain of ETV6 (P41212 whole entry): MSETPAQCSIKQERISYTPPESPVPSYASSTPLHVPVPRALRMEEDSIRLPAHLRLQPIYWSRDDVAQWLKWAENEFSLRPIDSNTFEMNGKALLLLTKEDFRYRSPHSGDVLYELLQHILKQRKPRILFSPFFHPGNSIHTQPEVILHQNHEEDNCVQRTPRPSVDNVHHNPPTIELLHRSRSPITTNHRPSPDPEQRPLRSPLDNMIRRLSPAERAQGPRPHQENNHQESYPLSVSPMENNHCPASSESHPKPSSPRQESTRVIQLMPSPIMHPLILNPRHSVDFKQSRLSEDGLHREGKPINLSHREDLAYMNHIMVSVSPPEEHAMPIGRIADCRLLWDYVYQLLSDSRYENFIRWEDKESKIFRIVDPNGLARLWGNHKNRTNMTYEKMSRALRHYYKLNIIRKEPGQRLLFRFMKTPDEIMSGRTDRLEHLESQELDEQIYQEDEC
# Outline: as §1
sequence,measurement,setting,value
TGAATT,binding signal,FEV,"1.18 fold enrichment (6-mer frequency, TF over GST control)"
same,binding signal,ETV5,"1.15 fold enrichment (6-mer frequency, TF over GST control)"
same,binding signal,HSF1,"1.23 fold enrichment (6-mer frequency, TF over GST control)"
same,binding signal,SPIC,"1.34 fold enrichment (6-mer frequency, TF over GST control)"
same,binding signal,ELF4,"1.16 fold enrichment (6-mer frequency, TF over GST control)"
same,binding signal,ELK4,"1.01 fold enrichment (6-mer frequency, TF over GST control)"
same,binding signal,ETV2,"1.19 fold enrichment (6-mer frequency, TF over GST control)"
same,binding signal,ELF3,"1.12 fold enrichment (6-mer frequency, TF over GST control)"
same,binding signal,CRX,"1.38 fold enrichment (6-mer frequency, TF over GST control)"
same,binding signal,ETV1,"1.23 fold enrichment (6-mer frequency, TF over GST control)"
same,binding signal,ERF,"1.14 fold enrichment (6-mer frequency, TF over GST control)"
same,binding signal,ETV3L,"1.17 fold enrichment (6-mer frequency, TF over GST control)"
same,binding signal,ETS2,"1.16 fold enrichment (6-mer frequency, TF over GST control)"
same,binding signal,SPDEF,"1.11 fold enrichment (6-mer frequency, TF over GST control)"
same,binding signal,ETV7,"1.21 fold enrichment (6-mer frequency, TF over GST control)"
same,binding signal,ELF5,"1.13 fold enrichment (6-mer frequency, TF over GST control)"
same,binding signal,ETV3,"1.16 fold enrichment (6-mer frequency, TF over GST control)"
same,binding signal,ETV6,"1.03 fold enrichment (6-mer frequency, TF over GST control)"
